AMA1-RON2 inh: qHTS for Inhibitors of AMA1-RON; Towards Development of Antimalarial Drug Lead: Primary Screen. Plasmodium falciparum AMA1 (3D7) - RON2 peptide interaction. AlphaScreen AMA1-biotinylated RON2 peptide binding. Potency, µM (series often up to 58.2 µM), for the others: at the top dose activity change, negative = inhibition, actives largely listed as inhibitors. 360,000 tested, 0.2% active; active means well fitted inhibition curve with a large enough effect; inconclusive means small, poorly fitted or top-dose-only effect; inactive means no such curve, though single readings can be large or run the other way;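 further: potency means the concentration at half of the fitted maximal effect; 0% = vehicle wells and -100% = peptide control; nearly all actives have a fitted effect of over 45% in size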
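AMA1 (3D7) with his tag at 25 nM final met compounds first, then biotinylated RON2 peptide at 25 nM; detection used donor plus acceptor beads, 10 µg/mL apiece, read by AlphaScreen after 30 min at room temperature.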
Lassa entry inh: qHTS for Inhibitors of binding or entry into cells for Lassa Virus | Potency, µM (series often up to 37.9 µM), inactives show at the highest dose activity change, negative = inhibition, most hits filed as inhibitors | 300,000 tested, 1.2% active | Lassa virus pseudotype entry inhibition, cell reporter | AID 540256, 2011; calls by dose curve; tested in HEK293 cells; further: potency means the concentration at half of the fitted maximal effect; on the % scale 0 is the no-effect control and ±100 the full control effect; nearly all actives have a fitted effect of over 50% in size
Shiga inhibitor: A qHTS for Small Molecule Inhibitors of Shiga Toxin | Vero cells, Shiga toxin protein synthesis inhibition reporter | inhibition, % at 38.7 µM | 290,000 tested, 9.2% active | AID 2315, 2010; in the data active means inhibition mostly above about 28%, no sharp cut-off; inactive means mostly below about 43%; further: 0% is about no effect
Cycloheximide cs: Cycloheximide Counterscreen for Small Molecule Inhibitors of Shiga Toxin; cell reporter, cycloheximide protein synthesis inhibition counterscreen; max response, %; 300,000 tested, 12% active; AID 2314, 2010; in the data active means max response mostly above about 13%, no sharp cut-off; inactive means mostly below about 14%; further: read at 38.3 µM for the half of the compounds with a filed dose; 0% is about no effect
Marburg entry inh: qHTS for inhibitors of binding or entry into cells for Marburg Virus | Potency, µM (doses to about 37.8 µM), inactives show top-dose activity change, negative = inhibition, usual class: inhibitors | Marburg virus pseudotyped entry inhibition, cell reporter | 300,000 tested, 1.8% active; calls by dose curve; tested in HEK293 cells; further: potency means the concentration at half of the fitted maximal effect; on the % scale 0 is the no-effect control and ±100 the full control effect
Numbers without * were called inactive; ? = inconclusive; . = no result given; [ ] = dose if it differs, or a comment. The full list was thinned out, with hits kept by preference.

SMILES | AMA1-RON2 inh | Lassa entry inh | Shiga inhibitor | Cycloheximide cs | Marburg entry inh
CCN(CC)S(=O)(=O)c1cc(NC(=O)c2ccccc2OCc2c(C)noc2C)ccc1C | -0.4%[11.6 µM] | 11.2µM* | . | . | ?
Cc1ccc(CC(=O)NCC(O)c2ccccc2)cc1 (stereo not given) | -8.0% | 12.8% | 16.0 | 2.1 | 5.2%
Nc1c(C(=O)c2ccc(Cl)cc2)sc2nc3c(cc12)CCC3 | -10.8%[11.6 µM] | -5.3% | 25.9 | 31.7* | ?
Cc1cc(O)c(C)c(O)c1/C=N/NC(=O)c1cccnc1 | 32.2% | ? | -3.9 | 0.7 | 10µM*
O=C(NCc1ccco1)c1sc2cc(Cl)ccc2c1Cl | 3.6% | ? | 57.7* | 33.6* | 28.9%
CNc1ncnc2c1ncn2[C@H]1CN(Cc2cccnc2)C[C@@H](CO)O1 | -5.1% | . | . | . | .
O=C(/C=C/c1ccc[nH]1)c1ccccc1 | -5.9% | -25.1% | 68.1* | 36.6* | 7.7%[46.1 µM]
COc1cc(C(=S)N2CCOCC2)ccc1OC(=O)/C=C/c1ccco1 | 13.1% | . | 22.9 | 20.5* | .
O=c1cc(-c2ccc(F)cc2)nc(SCc2nc(-c3cccc(C(F)(F)F)c3)no2)[nH]1 | . | 3.3%[46.1 µM] | . | . | .
O=C(c1ccncc1)N1N=C(c2ccc(Br)cc2)CC1c1ccccc1O (stereo not given) | -24.5% | . | -7.5 | -4.3 | ?
Cc1ccc2c(-c3ccnc(Nc4ccccc4)n3)c(-c3ccc(F)cc3)nn2n1 | . | 25µM* | . | . | .
CC1c2ccccc2N(S(=O)(=O)c2ccccc2)C1C (stereo not given) | 5.7% | ? | . | . | 3.55µM*
O=C(Nc1ccc2ccccc2c1)c1ccccc1Cl | -7.9% | . | . | . | .
COc1cccc(C(C)(O)c2nc(-c3ccc(F)c(Cl)c3)cs2)c1 (stereo not given) | 22.7% | . | . | . | .
CCc1ccc(/C=N/Nc2ncnc3nc[nH]c23)cc1 | 85.3% | 7.94µM* | 82.1* | 40.2* | ?
CCCCOC(=O)c1ccc(NC(=O)c2nn(C)cc2Br)cc1 | -18.8% | 7.8% | 79.4* | 29.9* | 6.6%
CCc1cc2c(cc3c(=O)n(CCCC(=O)NCc4cccc(Cl)c4)ncn32)s1 | . | . | . | . | -8.6%[46.1 µM]
CC(=NCc1cccc(Cl)c1)c1nc(-c2ccco2)oc1O | -12.1% | -0.1% | 48.6* | 22.9* | 14.1%
O=C(N/N=C/c1ccc(F)cc1)c1cccc(NC(=O)c2ccccc2Cl)c1 | 5.8% | 1.5%[46.1 µM] | 36.4* | 20.5* | ?
O=C1CCCC(=NNC(=O)c2cc3ccccc3cc2O)C1 | 47.5% | ? | . | . | ?
COC(=O)[C@]12CCCCC=C1N(CCC1=CCCCC1)C(=O)[C@H](CC(=O)N1CCN(C(=O)c3ccco3)CC1)C2 | -13.9% | . | . | . | .
C=CCn1c(C)c(/C=C/c2cc[n+](C)cc2)c2ccccc21 | -9.5% | ? | . | -2.6 | 2.82µM*
COC(=O)c1[nH]c2ccc(Cl)cc2c1NC(=O)C1CC1 | -5.2% | 17.9% | -15.5 | -4.8 | ?
N#C/C(=C(/O)c1ccc(C(=O)c2ccccc2)cc1)c1nc2ccccc2[nH]1 | 21.4% | 3.4% | -9.3 | -2.6 | -5.0%
CC1CC(C)CN(CC(=O)Nc2ccc3c(c2)OCCO3)C1 (stereo not given) | -14.1% | ? | 74.2* | 47.7* | ?
SMILES | AMA1-RON2 inh | Lassa entry inh | Shiga inhibitor | Cycloheximide cs | Marburg entry inh
Oc1oc(-c2ccccc2)nc1/C=N/c1ccccn1 | -5.3% | 19.8% | 9.5 | -2.2 | ?
CC(CN1CCN(C)CC1)OC(=O)c1cccc(Cl)c1 (stereo not given) | 17.3% | 11.9% | 52.2* | 17.4* | 9.4%[46.1 µM]
CC1(C)CN=C(Nc2nc3ccccc3s2)S1 | -22.8% | -6.7% | 77.1* | 38.0* | ?
COc1ccc(N(CC(C)C)S(=O)(=O)c2nnc(NC(=O)CC(C)C)s2)cc1 | -1.2% | -10.1%[46.1 µM] | 6.3 | -0.8 | -17.8%[46.1 µM]
O[C@H](CN1CCN(c2cccc(Cl)c2)CC1)C(c1ccccc1)c1ccccc1 | . | . | . | . | 21.7%
Cc1ccccc1SC1CCN(C(=O)C2CCC(=O)N(C3CC3)C2)CC1 (stereo not given) | -5.1% | . | 7.4 | 2.9 | .
COc1ccc(C)cc1S(=O)(=O)Nc1cccc(-c2ccc(N3CCCCCC3)nn2)c1 | -12.4% | . | 26.7 | 20.1* | .
CC(=O)Oc1ccccc1-c1nc(/C=C/c2ccccc2)no1 | 20.8% | ? | 62.7* | 47.0* | -0.3%
O=C(CSCc1ccco1)c1ccc(Cl)s1 | . | . | 108.1* | 25.5* | -4.0%

Screens as filed in PubChem BioAssay.
